DT40 TDP1 no CPT: qHTS for Inhibitors of human tyrosyl-DNA phosphodiesterase 1 (TDP1): qHTS in cells in absence of CPT. DT40 Tdp1-/- hTDP1 cells, no CPT, ATP luminescence, 48 h. Potency, µM (doses to about 46.2 µM), inactives show top-dose activity change, negative = growth inhibition, hits mostly inhibitors. 15% of 420,000 active; note: potency is the fitted concentration of half-maximal effect; nearly all actives have a fitted effect of over 55% in size
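DT40 Tdp1-/-;hTDP1 cells, no CPT (DMSO vehicle only), 400 cells/well; compounds pin-transferred; ≥48 hr, 37 °C; CellTiter-Glo 30 min RT dark, luminescence read.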
ELG1 repair inh: blocks ELG1-dependent DNA repair in HEK293T cells; 2.3% of 330,000 active; HEK293T ELG1-luciferase reporter, luminescence, 16 h; DNA damage induced by 5-fluorouridine; AID 504467; Potency, µM (series often up to 46.1 µM), for inactives: at the highest dose activity change, negative = inhibition, most hits filed as inhibitors; note: potency is the fitted concentration of half-maximal effect; nearly all actives have a fitted effect of over 55% in size
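Step one: seed 2,000 cells per well. Step two: pin-transfer compound or DMSO alongside 5-fluorouridine. Step three: incubate 16 hr, 37 °C, 5% CO2. Step four: add ONE-Glo, wait 30 min, read luminescence.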
IL1B secr inh: blocks inflammasome-driven IL-1 beta release | activity change, % at 57.5 µM | 4.7% of 360,000 active | THP-1 LPS/ATP IL-1B secretion, AlphaLISA, 16 h; stronger effect = lower value; in the data active = activity change below about -50%; inconclusive = mostly about -30% to -49%
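THP-1 cells pretreated 1 hr with compounds (up to 57.5 uM final), then stimulated with LPS (250 ng/mL final) plus ATP (1.25 mM final); secreted IL-1B measured by AlphaLISA after 16 hr, decreased signal indicating inhibition.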
HT1080NT lethal: kills 2HG-producing HT-1080-NT fibrosarcoma cells; Potency, µM (highest dose often 46.1 µM), for inactives: top-dose activity, negative = less viability, hits mostly cytotoxic; 1.6% of 360,000 active; AID 686970; HT-1080-NT fibrosarcoma viability, CellTiter-Glo ATP luminescence, 48 h;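 note: NT is the 2HG producing partner of a matched IDH1 knockdown line; potency is the fitted concentration of half-maximal effect; 0% = DMSO-treated cells and -100% = media-only wells without cells; nearly all actives have a fitted effect of over 55% in size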
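HT-1080-NT; 750 cells/well; 5% FBS RPMI; 48 h compound, 37 degrees C; CellTiter-Glo luminescence; curve fitting and curve-class assignment.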
DT40 TDP1 CPT: DT40-hTDP1 cell growth loss with CPT. chicken DT40 Tdp1-/-;hTDP1 cells + 20 nM CPT, ATP luminescence, 48 h. Potency, µM (titrated, usually from 46.2 µM), for inactives: top-dose activity change, negative = growth inhibition, most hits filed as inhibitors. 12% of 420,000 active. AID 686979; note: potency is the fitted concentration of half-maximal effect; nearly all actives have a fitted effect of over 55% in size
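Chicken DT40 Tdp1-/- cells complemented with human TDP1, 400 cells/well, exposed to compounds plus 20 nM camptothecin for at least 48 h at 37 C; viability read as ATP content by CellTiter-Glo luminescence.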
HT1080 IDH1KD tx: kills HT-1080 cells with IDH1 knockdown. HT-1080 IDH1 knockdown viability, ATP luminescence, 48 h. Potency, µM (doses to about 46.1 µM), inactives show at the highest dose activity, negative = toxicity, usual class: cytotoxic. 2% of 360,000 active;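 note: potency is the fitted concentration of half-maximal effect; 0% = DMSO wells and -100% = cell-free medium wells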
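Using the IDH1-knockdown HT-1080 line run in the same batch and compound series as the NT line, viability after 48 h at 37 °C was determined by CellTiter-Glo luminescence and expressed as % activity.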
* hit, by the source's call; ? = inconclusive; . = no result given. Most compounds without a hit are left out; they make up all but 19% or so of the library. Unless noted, calls come from the whole dose curve; as a rule, active = well fitted curve in the direction sought with a large enough effect; inconclusive = small, poorly fitted or top-dose-only effect, or another doubt; inactive = no such curve, though single readings can be large; an effect the other way counts as inactive or inconclusive. Unless noted, % is set by controls: 0 for no effect and ±100 for the full control effect.

SMILES | DT40 TDP1 no CPT | ELG1 repair inh | IL1B secr inh | HT1080NT lethal | DT40 TDP1 CPT | HT1080 IDH1KD tx
CCCCN(C)S(=O)(=O)c1cc2c(cc1Br)CCN2C(=O)C1CC1 | 3.66µM* | . | 0.9 | -1.0% | 4.11µM* | -12.2%
Cc1ccc(C)c(S(=O)(=O)N2CCN(C(=O)[C@H](Cc3ccccc3)NC(=O)c3ccco3)CC2)c1 | 16.4µM* | ? | 27.2 | 13.6% | 23.1µM* | 9.5%
CC(=O)Nc1ccc(S(=O)(=O)N2CCN(Cc3cccc([N+](=O)[O-])c3)CC2)cc1 | 23.1µM* | ? | -2.0 | -4.3% | ? | -4.1%
CN1CCc2c(sc3c2C(=O)NC(c2ccccn2)N3)C1 (stereo unspecified) | -3.8% | 20.8% | ? | 3.4% | -0.7% | 1.1%
O=C(N/N=C/c1ccc2c(c1)OCO2)c1ccc(COc2cccc3cccnc23)cc1 | 25.9µM* | 18.3µM* | -18.1 | ? | ? | ?
CN(C)CCCN(C(=O)/C=C/c1cccs1)c1nc2c(F)cccc2s1 | 20.6µM* | 1.5% | -105.4* | ? | 20.6µM* | ?
Cc1ccc(C2=C(c3ccc([N+](=O)[O-])cc3)C(=O)OC2)cc1C | 18.4µM* | -29.4% | -2.0 | -7.0% | ? | -8.8%
Cc1ccc(N2C(=O)CSC23C(=O)N(CC(=O)NC2CCCCC2)c2ccccc23)cc1 (stereo unspecified) | -7.7% | . | . | . | -17.3% | .
O=C(c1ccccc1)n1nc(-c2ccco2)nc1NCc1ccccc1Cl | -6.0% | . | . | . | 1.1% | .
NC(=O)c1c(NC(=O)CN2CCN(S(=O)(=O)c3ccccc3)CC2)sc2c1CCC2 | 18.4µM* | ? | -51.1* | ? | 13µM* | -11.0%
Cc1noc(C)c1COc1ccc(C(=O)NNC(=O)c2ccccc2O)cc1 | 16.4µM* | -8.2% | 88.2 | ? | ? | ?
Cc1ccc(CNC(=O)CN2Cc3ccccc3C2=O)cc1 | -13.0% | . | . | . | 2.1% | .
C=CCN1C(=O)C(=O)N(Cc2nc3ccccc3s2)C1=O | -3.9% | ? | 20.9 | 6.1% | -1.5% | 1.4%
CC(c1ccncn1)N(C)Cc1nc(-c2ccc(C(F)(F)F)cc2)no1 (stereo unspecified) | ? | -1.4% | 0.0 | 0.8% | 18.4µM* | 7.0%
CN(C)S(=O)(=O)c1cccc(NC(=O)CSc2nnnn2-c2ccccc2)c1 | 23.1µM* | ? | -2.0 | ? | 14.6µM* | -3.4%
COc1ccc(-n2cnnc2SCC(=O)NC2CC2)cc1 | 9.3% | . | 16.5 | -0.7% | 0.5% | 4.8%
Cc1ccc(Nc2cc(C)c3c(O)cccc3n2)cc1C | 14.6µM* | ? | -9.1 | -25.5% | 20.6µM* | -24.6%
O=C1Nc2cc(C(=O)NCCN3CCCCCC3)ccc2S/C1=C\c1ccccc1 | 11.6µM* | ? | -92.6* | ? | 13µM* | ?
Cc1nc2ncnn2c(N2CCC(C(=O)NC3CCCC3)CC2)c1Cc1ccccc1 | -30.0% | -4.1% | -18.2 | -13.4% | -29.1% | -26.5%
O=C(CN(Cc1cccs1)S(=O)(=O)c1ccc(S(=O)(=O)NC2CCCCC2)cc1)Nc1ccccc1 | 18.4µM* | ? | -15.8 | -9.1% | 20.6µM* | -25.5%
CC(C)C1C(=O)N(Cc2cn(CCC3OCCCO3)nn2)CCS(=O)(=O)N1Cc1ccc(-c2cccc(N(C)C)c2)cc1 (stereo unspecified) | -3.1% | . | 6.7 | 0.9% | 4.5% | 0.7%
N#CCCN(Cc1ccccc1)C(CCc1ccccc1)C(=O)NC1CCCCC1 (stereo unspecified) | ? | . | -7.8 | ? | ? | ?
COc1ccc(Br)cc1C1NC(c2ccc3c(c2)OCO3)=CC(c2ccccc2O)N1 (stereo unspecified) | 10µM* | . | . | . | ? | .
O=C(CN1C2=NCCCN2c2ccccc21)c1cccc(Br)c1 | 23.1µM* | ? | -26.4 | -27.3% | ? | -23.8%
C/C(=N\O)c1ccn(S(=O)(=O)c2ccc(Cl)cc2)c1 | 25.9µM* | -10.3% | 0.0 | -1.9% | ? | 1.1%
SMILES | DT40 TDP1 no CPT | ELG1 repair inh | IL1B secr inh | HT1080NT lethal | DT40 TDP1 CPT | HT1080 IDH1KD tx
CCOCCn1c(=O)c2c(nc3n2CCN3c2ccc(CC)cc2)n(C)c1=O | ? | . | 53.7 | -0.4% | 14.6µM* | 1.2%
O=C(O)/C=C/c1cn(Cc2ccccc2)nc1-c1ccccc1 | 12.3% | 14.1% | 1.9 | -0.1% | -6.6% | -0.7%
Cc1ccccc1Cn1c(=O)n(CCCCCC(=O)NCc2ccc3c(c2)OCO3)c(=O)c2sccc21 | -4.0% | . | . | . | -86.2% | .
COc1cc([C@@H]2[C@H]3CNCC=C3C(C#N)=C(N)C2(C#N)C#N)ccc1OC(C)C | ? | ? | -18.9 | -3.5% | 9.2µM* | -2.4%
OCC1OC(n2cnc3c(N4CCCCC4)ncnc32)C(O)C1O (stereo unspecified) | -8.6% | . | 0.0 | -3.0% | -16.8% | -4.2%
CCOc1ccc(C2=NC(c3cccs3)=Nc3ccc(CC)cc3N2)cc1OCC | 18.4µM* | . | . | . | ? | .
O=C1C=C(c2ccc(Cl)c(C(F)(F)F)c2)C[C@@H](c2ccc(Cl)cc2)C1 | ? | 8.6% | -22.3 | -14.2% | ? | -1.5%
